Screening data deposited in PubChem by The Scripps Research Institute Molecular Screening Center.
Only some compounds are listed: those with a hit (about 5.7% of all), similar ones and a draw of the others.
DAX1 inh-1 – blocks DAX1 repression of SF-1 activated StAR promoter | HEK293T StAR-luciferase reporter, SF-1/DAX-1 repression relief | inhibition, % at 6.8 µM | 370,000 tested, 1.1% active;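 active = inhibition above the mean over all tested compounds plus 3 SD, cut at about 3.6% in these data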;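 note: 0% = DAX-1 cells with DMSO and 100% = cells lacking DAX-1 with DMSO; higher inhibition means more luminescence from relief of DAX-1 repression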
AHR act – activates the human aryl hydrocarbon receptor; 320,000 tested, 2.5% active; activation, % at 5 µM; AID 2796; AHR-responsive luciferase reporter cells, luminescence; in the data active = activation above about 47%;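 note: 0% = vehicle wells and 100% = reference agonist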
Target sequence (P35869 whole entry, looked up): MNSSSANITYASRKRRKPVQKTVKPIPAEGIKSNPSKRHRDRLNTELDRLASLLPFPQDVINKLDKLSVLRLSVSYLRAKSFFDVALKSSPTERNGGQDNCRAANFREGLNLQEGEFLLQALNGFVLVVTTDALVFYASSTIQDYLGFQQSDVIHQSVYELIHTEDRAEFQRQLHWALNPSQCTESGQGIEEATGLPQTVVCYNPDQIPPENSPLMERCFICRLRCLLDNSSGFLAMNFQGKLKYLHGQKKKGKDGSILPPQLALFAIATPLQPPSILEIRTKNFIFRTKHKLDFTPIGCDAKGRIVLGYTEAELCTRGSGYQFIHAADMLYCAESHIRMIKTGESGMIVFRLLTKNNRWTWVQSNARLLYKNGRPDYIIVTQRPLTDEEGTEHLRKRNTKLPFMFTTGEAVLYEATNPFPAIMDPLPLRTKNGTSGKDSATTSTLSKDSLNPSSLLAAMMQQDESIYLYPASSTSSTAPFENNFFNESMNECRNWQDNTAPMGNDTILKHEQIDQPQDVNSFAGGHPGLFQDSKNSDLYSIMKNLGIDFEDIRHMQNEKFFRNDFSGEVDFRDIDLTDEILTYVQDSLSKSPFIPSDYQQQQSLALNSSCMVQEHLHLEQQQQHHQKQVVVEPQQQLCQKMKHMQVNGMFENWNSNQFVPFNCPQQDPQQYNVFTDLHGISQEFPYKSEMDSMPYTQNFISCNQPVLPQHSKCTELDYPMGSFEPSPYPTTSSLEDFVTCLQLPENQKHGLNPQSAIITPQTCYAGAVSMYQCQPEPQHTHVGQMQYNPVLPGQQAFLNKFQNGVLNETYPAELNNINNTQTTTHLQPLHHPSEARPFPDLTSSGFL
DAX1 inh-2 – NR0B1 (DAX1) inhibition; P51843; HEK293 Gal4-DAX1 luciferase reporter, luminescence; inhibition, % at 6.75 µM; 340,000 tested, 0.99% active; AID 504766;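 active = inhibition above the mean over all tested compounds plus 3 SD, cut at about 4.2% in these data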;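 note: 0% = DAX1-transfected cells with DMSO and 100% = empty-vector control cells with DMSO; inhibition shows as a rise in luminescence from relieved DAX1 repression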
hgDAF-12 ag – hgDAF-12 agonism, primary luciferase screen | activation, % at 6.8 µM | 370,000 tested, 1.8% active | AID 687014 | HEK293 GAL4-hgDAF12 UAS-luciferase reporter, agonist luminescence; normalized to butyrate control;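 active = activation above a cutoff set at the mean of all screened compounds plus 3 SD, cut at about 10% in these data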;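 note: 0% = DMSO wells and 100% = sodium butyrate wells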
hcDAF12 agonist – activators of H. contortus DAF-12 nuclear receptor. HEK293 hcDAF-12 lit1-tk-luc reporter, luminescence; 0% DMSO, 100% Δ7-dafachronic acid. activation, % at 6.8 µM. 370,000 tested, 1.4% active;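 active = activation above the mean of all tested compounds plus 3 SD, cut at about 5.5% in these data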;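 note: 100% = response to 3 µM Δ7-dafachronic acid high control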
ssDAF12 agonist – activators of S. stercoralis DAF-12 nuclear receptor | activation, % at 6.8 µM | 370,000 tested, 1% active | HEK293 ssDAF-12/GRIP1 lit1-tk-luc reporter, luminescence; % of 3 µM dafachronic acid response | AID 652126;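 active = activation above the mean over all tested compounds plus 3 SD, cut at about 0.9% in these data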;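 note: 0% = DMSO-only wells and 100% = 3 µM delta7-dafachronic acid wells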
* marks the source's active call; other numbers are inactive results; nt = no result shown.

SMILES	DAX1 inh-1	AHR act	DAX1 inh-2	hgDAF-12 ag	hcDAF12 agonist	ssDAF12 agonist
O=C(Cc1c[nH]c2ccccc12)Nc1ccc(Nc2cccnc2)c(-c2ccc(-c3ccccc3)cc2F)c1	-2	nt	nt	-1	5.7*	0
COc1ccc(C=NNC(=O)CCCC(=O)NN=Cc2ccc(OC)c(OC)c2)cc1OC	-1	nt	1	0	-1	1
CCOc1ccccc1/C=C/C(=O)c1ccc(Cl)cc1	-1	70*	-1	2	-2	-2
CCc1nnc(SCC(=O)Nc2ccc3c(c2)OCO3)n1CC	0	50*	1	0	-3	-1
COc1ccc(CCNC(=O)CN(c2ccc(OC)cc2)S(C)(=O)=O)cc1	0	2	6.4*	-1	0	-1
Cc1cc(SCC(=O)c2ccccc2)n2nc(C)nc2n1	0	4	-1	10	6.2*	0
COc1ccc(Cl)cc1NC(=O)CN(C)C(C)C(=O)NC(=O)NC1CCCCC1 (configuration not stated)	0	5	-1	3	4	-1
Cc1c(C)n(C)c2ccc([N+](=O)[O-])cc12	1	-6	3	-2	-2	-1
O=C(NNC(=S)Nc1ccccc1)c1cccc(Br)c1	3	32	1	3	3	0
Cc1cc(NCc2ccccn2)n2ncc(-c3ccc(Cl)cc3)c2n1	1	76*	nt	9	3	-1
Cc1ccc(C=Nc2ccccc2C(N)=O)s1	-1	55*	1	6	1	0
N/C(=N/OCc1cccc([N+](=O)[O-])c1)c1nonc1N	-1	1	-2	0	-3	-1
CC(=O)NCCC(=O)Nc1sc2c(c1-c1nc3ccccc3[nH]1)CCCC2	-1	22	0	1	0	-1
O=c1c2c(-c3ccccc3)csc2nc2n1CCC2	1	9	1	-2	-1	-1
CC(C)CCn1c(=O)c2ccccc2n2c(CN(C)Cc3ccccc3)nnc12	-1	6	-2	-2	1	-1
O=C(NNc1nc2cc3c(cc2s1)OCO3)c1ccccc1	0	61*	0	8	-1	-1
O=C(c1cc2c(s1)-c1ccccc1OC2)N1CCN(c2ccccn2)CC1	0	7	5.4*	1	0	-1
O=C(NCCSc1ccc(Br)cc1)c1ccccc1	0	14	0	1	-1	-2
Cc1ccc(S(=O)(=O)N2CCCCC2)cc1NC(=O)Cc1c[nH]c2ccccc12	0	23	0	-1	5.8*	0
Cc1cc(C)n(-c2nc3ccccc3c(=O)n2OCC(=O)OCc2ccccc2)n1	-1	nt	0	-4	0	-1
Cc1nn2c(NCCCN(C)C)c3c(nc2c1-c1ccccc1)CCC3	1	11	0	-2	-1	-1
CNC(=O)/C(C#N)=C/c1c(N2CCN(c3ccc(OC)cc3)CC2)nc2c(C)cccn2c1=O	-1	55*	-1	-1	-1	-2
CSc1ccccc1OCc1cc(C(=O)N2CCCC2c2nonc2C)no1 (configuration not stated)	1	11	1	13*	5.9*	0
COc1ccccc1C(=O)NC(=S)Nc1ccc(Cc2ccncc2)cc1	-1	-3	-3	-1	0	-1
COc1ccc(NC(=O)c2ccc3c(c2)NC(=O)CS3)cc1	4.4*	0	1	5	4	-1
SMILES	DAX1 inh-1	AHR act	DAX1 inh-2	hgDAF-12 ag	hcDAF12 agonist	ssDAF12 agonist
COc1ccccc1-c1cc(-c2ccc(O)cc2)nc(N)c1C#N	-1	62*	2	0	0	-2
NCCSc1c(-c2ccc(Cl)cc2)[nH]c2ccccc12	0	48*	3	0	0	-1
CCc1cc(C(=O)Nc2nc(-c3ccccn3)cs2)sc1C	-1	30	6.7*	5	4	0
Nc1cnnc(N/N=C\c2ccccc2)c1Cl	1	24	3	1	2	-1
CCCNC(=O)C(Cc1ccccc1)NS(=O)(=O)c1cccc2nsnc12 (configuration not stated)	0	2	1	2	0	-1
Cc1ccc2c(c1)C(N1CCCC1=O)CC(c1ccco1)N2 (configuration not stated)	3	1	1	11*	5.7*	0
CCOC(=O)c1cc(C(=O)Nc2ccccc2F)nn1C	3	1	1	13*	5	0
Cc1csc(SCC(=O)Nc2sccc2C(N)=O)n1	0	7	0	11*	0	-1
C=CCN=C1N[C@@H](c2ccccc2)C(C(=O)OC)=C(C)N1CCOC	0	2	0	0	2	0
COc1ccc(CNC(=O)c2cccnc2Sc2ccc(C)c(C)c2)cc1	-1	11	-1	2	-3	-1
CCCCC(=O)Nc1ccc(C2C(=O)c3ccccc3C2=O)cc1	2	3	1	3	1	-1
Cn1c(COc2cccc3cccnc23)nnc1SCC(=O)O	0	0	1	5	-1	0
CCCCNc1c(-c2cccc(-c3cc(C(C)=O)cs3)c2)nc2cc(C)ccn12	-1	55*	-4	-4	-3	-2
Cc1cccc(NC(=S)/N=C(\N)Nc2nc(C)c3ccc(C)cc3n2)c1	-1	57*	-1	1	1	-1
CC(C)C(C(=O)NCc1ccco1)N(Cc1ccco1)C(=O)CNS(=O)(=O)c1ccc(F)cc1 (configuration not stated)	0	0	0	1	1	-1
O=C(Nc1ccccc1)Nc1cccn(Cc2c(F)cccc2Cl)c1=O	2	9	-1	11*	-1	-2
Cc1ccc(-c2csc3nc(-c4ccncc4)[nH]c(=O)c23)cc1	-1	-3	1	-3	-3	-2
Cc1nc(NC(=O)CC(C)C)sc1-c1csc(Nc2ccc(Cl)cc2Cl)n1	0	61*	0	1	-2	-1
Cc1ccc(C(=O)N(CC(C)C)c2nc3ccccc3s2)o1	0	72*	0	0	2	-2
CCC(=O)N1c2ccc(C)cc2C2=NNC(=S)NC21O (configuration not stated)	0	62*	2	1	-2	-1
C/C(NCCc1ccccc1)=C1/CCOC1=O	0	nt	0	0	-1	0
CN1CCS/C1=C/C=C1\SC(=S)N(CC(=O)O)C1=O	0	-2	0	2	2	0
